Test results reported in the supplement of paper PMC10941209.

System: HFF
Assay: cell viability relative to DMSO control; higher = less cytotoxic
Details: 1 µM; 72 h
Description: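 Single-dose cytotoxicity screen of the MMV Pandemic Response Box at 1 uM on human foreskin fibroblasts (HFF), 72 h at 37 C. Viability measured by MTT (OD 550 nm) and normalised to the DMSO control (% survival).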

Row | SMILES | cell viability
1 | C=C(C)[C@@H]1CC[C@]2(C(=O)O)CC[C@]3(C)[C@H](CC[C@@H]4[C@@]5(C)CC[C@H](O)C(C)(C)[C@@H]5CC[C@]43C)[C@@H]12 | 69.3%
2 | CC(C)(C)c1cccc(-c2nc3cc(C(=N)N)ccc3[nH]2)c1O | 64.8%
3 | CCCC(=O)OCCc1ccccc1 | 65.3%
4 | COc1ccc2c(c1OC)C(=O)OC2C1c2c(cc3c(c2OC)OCO3)CCN1C (configuration not stated) | 74.8%
5 | Nc1nc2c(ncn2/C=C2/CC2(CO)CO)c(=O)[nH]1 | 63.8%
6 | CC(C)(C)c1ccc(C(=O)NC(=O)N2CCCc3ccccc32)cc1 | 63.5%
7 | CCc1ccccc1OCCN1CCCCCC1 | 55.1%
8 | Cc1[nH]c2ccccc2c1CCNCc1ccc(/C=C/C(=O)NO)cc1 | 19%
9 | CCOc1noc2cc(OCCC3CCN(c4ccc(C)nn4)CC3)ccc12 | 53%
10 | CSc1ccc2c(c1)C(N1CCN(C)CC1)Cc1ccccc1S2 (configuration not stated) | 65%
11 | CCc1nc2ccc(Cl)cn2c1C(=O)NCc1ccc(N2CCC(c3ccc(OC(F)(F)F)cc3)CC2)cc1 | 63.2%
12 | CC(C)(C)c1ccc(C(Cn2cccc(C(F)(F)F)c2=O)NC2Cc3ccccc3C2)cc1 (configuration not stated) | 67.8%
13 | Cc1cc(O)c2c(c1)C(=O)c1c(I)c(O)c(I)c(O)c1C2=O | 71.9%
14 | Nc1nc2c(Cc3cccnc3)c[nH]c2c(=O)[nH]1 | 65.2%
15 | CC[C@@H](CO)NCCN[C@@H](CC)CO | 76.1%
16 | Cc1cc(-c2ccccc2)c(C(=O)C(=O)Nc2ccc(N3CCN(c4ncc(F)cn4)CC3)cc2)n1C | 76.8%
17 | CCOc1ccc(/C=N/NC(=O)C2CC2c2ccc(C(C)(C)C)cc2)cc1OCC (configuration not stated) | 57.3%
18 | COc1ccc(SC(=O)N[C@H](CCC(=O)O)C(=O)O)cc1 | 59.7%
19 | COc1cc(C)c2c(Oc3cccc(C(F)(F)F)c3)c(OC)cc(NC(C)CCCN)c2n1 (configuration not stated) | 61.2%

Row | SMILES | cell viability
20 | O=C(O)COc1cccc2c1CC[C@](O)(COC(=O)N(c1ccccc1)c1ccccc1)C2 | 68.5%
21 | O=C(NN1C(=O)[C@@H]2[C@@H]3C=C[C@@H]([C@H]4C[C@@H]34)[C@@H]2C1=O)c1ccc(C(F)(F)F)cc1 | 71.8%
22 | Nc1nc2c(ncn2COCCO)c(=O)[nH]1 | 68.8%
23 | C[C@@H](NC(=O)c1cccc(-c2cnc(-c3cc4ccccc4cn3)[nH]2)c1)c1ccc(F)cc1 | 74.3%
24 | NC(=O)c1ccccc1NC(=O)c1ccc(C(=O)Nc2ccccc2C(N)=O)cc1 | 63.5%
25 | CC(C)c1cc2c(cc1S(=O)(=O)O)[C@@]1(C)CCC[C@@](C)(C(=O)O)[C@@H]1CC2 | 64.8%
26 | NC(=O)c1ccc(I)c([N+](=O)[O-])c1 | 71.1%
27 | COc1c(NC(=O)[C@H]2CC[C@@H](COc3ccc([N+](=O)[O-])cc3)CC2)c(F)cc2c(=O)c(C(=O)O)cn(C3CC3)c12 | 62.8%
28 | CCc1nc(N)nc(N)c1C#CC(C)c1cc(OC)cc(-c2ccncc2)c1 (configuration not stated) | 79.3%
29 | COC(=O)Nc1nc2cc([S+]([O-])c3ccccc3)ccc2[nH]1 (configuration not stated) | 64.6%
30 | CCCCc1ccc(S(=O)(=O)Nc2cc(C)on2)cc1 | 63.3%
31 | CCc1cc(O)c(Oc2ccc(C(N)=O)cc2F)cc1F | 67.9%
32 | CC(C)c1ccc(COc2cccc(-c3cc([S+](C)[O-])c(C#N)c(=O)[nH]3)c2)cc1 (configuration not stated) | 76.9%
33 | Cc1cccc(C)c1C(=O)Nc1nc(-c2ccccn2)cc2ccccc12 | 74.7%
34 | COc1ccc(CNC(=O)C2CCN([C@H](C)c3cccc4ccccc34)CC2)cc1 | 62.6%
35 | NCCCc1ccccc1C(=O)Nc1ncc([N+](=O)O)s1 | 65%
36 | COc1ccccc1NC(=O)c1ccccc1Sc1ccc([N+](=O)[O-])cc1 | 55.7%
37 | CC(C)(C)c1cc(C(=O)/C(C#N)=N/Nc2cccc(Cl)c2)no1 | 53%
